Assay outcomes (PubChem BioAssay)
In the library only some 21% were active in any assay of this set; here they are far more common.
Cycloheximide cs = counter-screen for Shiga toxin inhibitors: cycloheximide protein synthesis inhibition; cell reporter, cycloheximide protein synthesis inhibition counterscreen; max response, %; 12% of 300,000 active; in the data active = max response mostly above about 13%, no sharp cut-off; inactive = mostly below about 14%; note: read at 38.3 µM for the half of the compounds with a filed dose; 0% is about no effect
Giardia FBPA inh = Giardia lamblia aldolase inhibition | 0.71% of 290,000 active | Potency, µM (doses to about 59.6 µM), for inactives: at the highest dose activity, negative = inhibition, hits mostly inhibitors | purified Giardia FBPA | AID 2451; note: potency is the fitted concentration of half-maximal effect; % is set by controls: 0 for no effect and ±100 for the full control effect; nearly all actives have a fitted effect of over 55% in size
Target sequence (A8B2U2 whole entry, looked up): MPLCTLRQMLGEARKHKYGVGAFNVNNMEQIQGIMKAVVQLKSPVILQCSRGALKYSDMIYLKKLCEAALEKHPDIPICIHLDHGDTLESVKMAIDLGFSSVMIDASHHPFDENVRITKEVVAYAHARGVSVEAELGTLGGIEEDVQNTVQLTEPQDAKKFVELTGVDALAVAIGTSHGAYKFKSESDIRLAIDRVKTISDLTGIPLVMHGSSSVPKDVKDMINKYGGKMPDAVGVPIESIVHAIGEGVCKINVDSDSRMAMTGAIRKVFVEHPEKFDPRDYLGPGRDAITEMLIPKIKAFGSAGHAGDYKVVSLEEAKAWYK
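Giardia FBPA (40 nM reagent) was preincubated 10 min at RT with compound (up to 57.5 uM final), then substrate plus GAPDH/TPI/NAD/arsenate coupling system with diaphorase/resazurin was added; resorufin fluorescence (525/598 nm) was read after 20 min.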
Pf growth 96h = P. falciparum growth inhibition at 96 hour, primary screen for plastid delayed-death inhibitors; Potency, µM (doses to about 28.7 µM), without a hit: at the highest dose activity change, negative = inhibition, most hits filed as inhibitors; P. falciparum luciferase reporter growth, 96 h; 6.9% of 320,000 active; AID 504834; note: potency is the fitted concentration of half-maximal effect; % is set by controls: 0 for no effect and ±100 for the full control effect
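Compounds incubated with erythrocytes infected by luciferase-expressing P. falciparum (2% hematocrit, 0.05% parasitemia final) for 96 hours, 37 C in 5% CO2. Growth inhibition scored as decreased luciferase luminescence.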
NS1 inh = blocks influenza NS1 protein function; Potency, µM (series often up to 46.1 µM), for the others: top-dose activity, positive = more growth; 0.4% of 270,000 active; AID 2326; calls by dose curve; note: potency is the fitted concentration of half-maximal effect; actives are rising curves; nearly all actives have a fitted effect of over 50% in size
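Compounds were scored for reversing the slow growth caused by influenza A NS1 in S. cerevisiae, measured by optical density at 600 nm. Assay medium contained 2% galactose at pH 6.0; NS1-free yeast of the same strain were the positive control.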
Pf growth 48h = inhibits P. falciparum growth in the first generation, 48 h; P. falciparum luciferase growth in erythrocytes, 48 h; Potency, µM (highest dose often 28.7 µM), for inactives: at the top dose activity change, negative = inhibition, usual class: inhibitors; 5.9% of 310,000 active; AID 504832; note: potency is the fitted concentration of half-maximal effect; % is set by controls: 0 for no effect and ±100 for the full control effect
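Luciferase-expressing P. falciparum in infected erythrocytes (2% hematocrit, 0.1% parasitemia final) in RPMI 1640/0.5% Albumax were exposed to compound for 48 hours at 37 C, 5% CO2; growth read as luminescence.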
Shiga inhibitor = inhibitors of Shiga toxin in Vero cells. Vero cells, Shiga toxin protein synthesis inhibition reporter. inhibition, % at 38.7 µM. 9.2% of 290,000 active; in the data active = inhibition mostly above about 28%, no sharp cut-off; inactive = mostly below about 43%; note: 0% is about no effect
Starred values were filed as active, the others as inactive; i = inactive; u = inconclusive; x = no result given; [ ] = another dose, or the depositor's remark. Unless noted, calls come from the whole dose curve; as a rule, active = well fitted curve in the direction sought with a large enough effect; inconclusive = small, poorly fitted or top-dose-only effect, or another doubt; inactive = no such curve, though single readings can be large; an effect the other way counts as inactive or inconclusive.

SMILES	Cycloheximide cs	Giardia FBPA inh	Pf growth 96h	NS1 inh	Pf growth 48h	Shiga inhibitor
O=C(Nc1cccc(O)c1)C(=O)Nc1ccccn1	16*	-10%	i	-12%	50%	27
CN(Cc1ccccc1)C(=O)COC(=O)CNS(=O)(=O)c1ccc2ccccc2c1	x	x	12%	x	-10%	x
CC(=O)NNC(=O)CCn1nnc2ccccc21	-3	2%	u	3%	5%	-9
Cc1nn(-c2c(Cl)cc(Cl)cc2Cl)c(=O)c2ccccc12	6	-3%	13µM*	-112%	x	9
Cc1cc(C)nc(SCCn2c(N3CCC(C)CC3)nc3c2c(=O)n(C)c(=O)n3C)n1	-4	5%	2.3µM*	-1%	42%	25
O=P(O)(O)O	x	x	0%	x	1%	x
C=CCn1cc(/C=C/c2cc[n+](C)cc2)c2ccccc21	-4	-19%	i	-3%	u	-7
CCCN(C#N)c1nc(NCC)nc(NC(C)C)n1	-3	17%	u	-5%	u	-11
CN(C(=O)CSc1ccc(S(=O)(=O)N2CCCCC2)cn1)c1ccccc1	x	x	12µM*	x	u	x
COc1ccc(CNC(=O)C(c2ccco2)N(Cc2ccccc2)C(=O)Cc2cccs2)cc1 (stereo not given)	-1	0%	u	11%	u	-5
C=C(C)COc1ccc(-c2nc(N)ncc2Oc2ccccc2OC)c(O)c1	-2	-6%	u	-56%	u	5
COCCn1c(-c2ccc(Br)cc2)csc1=Nc1cccnc1	-1	-3%	u	x	u	2
C=CCn1cnc2c(c1=O)c1nc3ccccc3nc1n2/N=C/c1ccccn1	-3	1%	1.9µM*	-31%	-4%	14
CCc1cc(=O)oc2cc(C)cc(OC(C)C(=O)NCCCN3CCCC3=O)c12 (stereo not given)	11	x	u	-7%	u	2
C[C@@H]1[C@H](O)C[C@@]23COC(=O)C2=CCC[C@@H]3[C@@]1(C)CC/C(=C/CO)CO	x	x	5%	x	-5%	x
Cc1c(C)n(Cc2ccccc2)c2ccc(C(=O)OCCN(C)C)cc12	29*	-1%	u	1%	-5%	68
COc1cc2c(cc1OC)[C@@H]1CC(=O)[C@@H](CC(C)C)CN1CC2	x	-2%	x	x	x	x
CC1(C)Cc2nc3sc(C(=O)NCCCO)c(N)c3cc2CS1	31*	-11%	1%	5%	30%	26
COc1ccc(-c2nc3c(c4c2C[C@H](c2ccccc2)OC4)CN(S(=O)(=O)c2ccc4c(c2)OCCN4C)CC3)c(C)c1	x	6%[12.9 µM]	x	x	x	x
Cc1cccc(/C=N/NC(=O)c2cccc([N+](=O)[O-])c2)n1	-2	u	-109%	1%	-9%	3
CCOC(=O)c1cnc2c(C(=O)OCC)cnn2c1N	13	6%	82%	0%	77%	22
Cc1ccc(C(=O)NNC(=O)c2ccoc2C)s1	x	x	12%	x	42%	x
COc1ccc(/C=N/NC(=O)c2cccnc2)cc1CN1CCc2ccccc2C1	-1	-27%	10µM*	-2%	10µM*	15
CCOC(=O)CN(Cc1cc(OC)cc(N(C)C)c1OC)C(=O)C1CC(CO[Si](C)(C)C(C)(C)C)=CN1C(=O)OC(C)(C)C (stereo not given)	5	-12%	x	x	x	-5
Cn1c(CNC(=O)c2ccc(F)cc2)cc2ccccc21	1	-4%	u	25%	24%	-3
SMILES	Cycloheximide cs	Giardia FBPA inh	Pf growth 96h	NS1 inh	Pf growth 48h	Shiga inhibitor
Cc1nc(-c2c(C(F)(F)F)noc2-c2ccc(O)cc2O)cs1	-2	3%	u	5%	31%	-10
Cc1ccc(NC(=O)c2ccc(OCC3CCCO3)cc2)cc1 (stereo not given)	57*	0%	209%	-4%	190%	104*
COCCN(C(=O)C(F)(F)F)C(C(=O)NC1CCCCC1)c1ccco1 (stereo not given)	2	11%	12µM*	5%	-13%	-8
CCCCCSc1nc(N2CCOCC2)c2c(c1C#N)CC(C)(C)OC2	-1	5%	u	7%	9.3µM*	-10
COc1ccc(NC(=O)CSc2nncn2C)cc1	25*	-2%	18%	2%	1%	16
COc1ccc(NC(=O)C2Cc3cc(S(=O)(=O)N4CCCCC4)ccc3N2C(C)=O)cc1Cl (stereo not given)	0	x	27%	-3%	u	-9
CCOc1cc2[nH]c(=S)n(C3CC3)c(=O)c2cc1OCC	6	-8%	u	x	-8%	-16
Cc1[nH]c2ccccc2c1/C=N/NC(=O)c1cccc([N+](=O)[O-])c1	5	-10%	4%	x	0%	2
N#CCSc1ccsc1C(=O)Nc1ccc(F)cc1	22*	-15%	16%	1%	40%	32
O=C(Cc1cccs1)NNC(=O)C12CC3CC(CC(C3)C1)C2	-3	3%	-2%	x	10µM*	34
COc1ccc(/C=C/C(=O)c2ccc(Cl)s2)cc1O	24*	-17%	14%	-211%	x	60
Cc1cnc(NC(=O)C2COc3ccccc3O2)s1 (stereo not given)	13	-4%	74%	-3%	137%	39
CC1CCc2c(C(=O)NCc3ccco3)csc2C1 (stereo not given)	17*	-1%	48%	-55%	103%	48
CC(=O)c1ccc(N2CCN(C(=O)c3cc4c(s3)CCCC4)CC2)cc1	18*	1%	-25%	x	0%[5.75 µM]	71*
Cc1cc(C)c(S(N)(=O)=O)c(C)c1N(C)S(=O)(=O)c1ccc(Cl)cc1	1	x	u	-7%	-1%	-4
COc1cccc(/C=N/NC(N)=S)c1OCc1ccccc1Cl	-4	-11%	u	5%	u	-9
C=CCn1c(C)cc(C(=O)Cn2ncc(Cl)c(Cl)c2=O)c1C	42*	-1%	9%	4%	3%	73*
CC(C)(C)N1C(=O)[C@H]2[C@@H](c3ccc(Br)cc3)N3C(=O)N(c4cccc(F)c4)C(=O)[C@@]3(Cc3ccccc3)[C@H]2C1=O	x	x	4.7µM*	x	5.2µM*	x
CC(C)c1nnc(NC(=O)CSc2nc3ccccc3[nH]2)s1	8	2%	9%	x	-6%	9
COc1cc(C)ccc1OCCOc1c(Cl)cc(Cl)cc1Cl	-5	1%	-5%	-8%	u	-20
CC(=O)Nc1ccc2nc(-c3cccs3)[nH]c2c1	27*	-7%	49%	2%	82%	68*
